# B2AR arrestin ag: agonists recruiting beta-arrestin to human beta2-adrenergic receptor; Potency, µM (series often up to 46.1 µM), hits mostly activators; 44,000 tested, under 10 active; HTLA Tango cells, beta-arrestin recruitment, luciferase luminescence, 18 h;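 further: potency means the concentration at half of the fitted maximal effect; 0% = DMSO and full agonism = EC100 isoproterenol or metaproterenol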
#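 Receptor–beta-arrestin recruitment read by tTA-responsive luciferase: compound titrations (up to 46 µM) incubated 18 h with Tango cells, then luminescent substrate 15 min at room temperature. Concentration-response fits classified by r2, efficacy and activity.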
# GPR32 ag: agonists of human resolvin D1 receptor DRV1 (GPR32); O75388; CHO-K1 GPR32 beta-arrestin PathHunter luminescence, 90 min; zero percent set by DMSO-only wells; activation, % at 76.9 µM; 2.5% of 48,000 active;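 active means activation of at least 60% and not above a set upper limit, about 1 call in 100 departs from these limits; inconclusive means activation of 40% to 60%, or above that upper limit; inactive means activation under 40%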; further: 0% is about no effect
#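 PathHunter beta-arrestin recruitment in CHO-K1 cells stably expressing ProLink-tagged GPR32. Cells were exposed to compound for 90 min at 37 C, then chemiluminescence was read after 1 h detection at ambient temperature; DMSO served as basal control.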
# GALC G270D act: enhancers of human galactocerebrosidase G270D mutant activity in cells. P54803. 0.1% of 45,000 active. 145M-Twi-hGALC-G270D cells (Twitcher mouse brain line with human GALC G270D), HMU-beta-Gal fluorescence, 48 h. AID 1159614. Potency, µM (series often up to 57.5 µM), usual class: activators; further: potency means the concentration at half of the fitted maximal effect; 0% is about no effect; nearly all actives have a fitted effect of over 65% in size
#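 Fluorogenic HMU-b-Gal hydrolysis (0.1 mM final, pH 5.2 citrate-phosphate with 1 mg/mL sodium taurocholate; carbonate stop buffer) measures mutant GALC activity after compound treatment of live 145M-Twi Twitcher brain cells stably carrying human GALC-G270D, with wild-type GALC line alongside; activation sought.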
# FH mod: Identification of activators of human fumarate hydratase by quantitative high-throughput screening | AID 1347055, 2019 | FH coupled MDH/diaphorase resazurin fluorescence, 15 min | 0.22% of 54,000 active | Potency, µM (doses to about 79.9 µM), without a hit: top-dose activity change, negative = inhibition, hits mostly inhibitors; further: potency means the concentration at half of the fitted maximal effect; on the % scale 0 is the no-effect control and ±100 the full control effect; the screen sought activators but most active calls are inhibition curves; nearly all actives have a fitted effect of over 45% in size
# GALK inhibitor: inhibitors of human galactokinase (GALK); P51570; 44,000 tested, under 10 active; Potency, µM (top dose mostly 57.5 µM), without a hit: at the top dose activity, negative = inhibition, actives largely listed as inhibitors; recombinant GALK, Kinase-Glo ATP luminescence, 1 h;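 further: plate controls were full GALK reaction for no effect and reaction lacking GALK for full effect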
#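 Compounds were pinned into ATP buffer, then GALK-galactose mix was added (final 5 nM enzyme, 35 uM ATP, 100 uM galactose, pH 8.0). After 1 h at room temperature, Kinase-Glo Plus was added and luminescence read.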
# TSG101-PTAP inh: inhibitors of HIV-1 PTAP binding to human TSG101, validation | Q99816 | Fluorescence polarization, FITC-PTAP peptide/Tsg101, 20 min | Potency, µM (highest dose often 115 µM), hits mostly inhibitors | 44,000 tested, under 10 active | AID 1347069; further: potency means the concentration at half of the fitted maximal effect; 0% is about no effect
# Target sequence (Q99816 whole entry, looked up): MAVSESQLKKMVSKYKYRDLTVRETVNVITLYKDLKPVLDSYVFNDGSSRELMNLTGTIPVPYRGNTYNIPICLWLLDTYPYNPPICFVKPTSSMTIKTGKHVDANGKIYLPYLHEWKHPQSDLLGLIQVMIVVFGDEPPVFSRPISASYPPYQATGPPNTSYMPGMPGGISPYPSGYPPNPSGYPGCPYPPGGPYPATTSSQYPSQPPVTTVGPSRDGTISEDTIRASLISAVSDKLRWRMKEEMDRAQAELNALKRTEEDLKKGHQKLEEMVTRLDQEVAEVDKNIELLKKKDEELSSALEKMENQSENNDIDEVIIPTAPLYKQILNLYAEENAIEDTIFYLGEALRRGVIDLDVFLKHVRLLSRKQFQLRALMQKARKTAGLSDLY
#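 qHTS FP binding, 20 min r.t.: 10 uM Tsg101 domain + 50 nM FITC-PTAP peptide, pH 7.5 HEPES buffer with TCEP and EDTA.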
# * marks the source's active call; other numbers are inactive results; i = inactive; u = inconclusive; x = no result given; ! = not confirmed by another sample; [ ] = another dose, or the depositor's remark. Hits are enriched below; roughly 2.6% of the tested compounds scored in any of these assays. Unless noted, the call rests on the fitted dose curve; in most records, active means well fitted curve in the direction sought with a large enough effect; inconclusive means small, poorly fitted or top-dose-only effect, or another doubt; inactive means no such curve, though single readings can be large; an effect the other way counts as inactive or inconclusive.
SMILES,B2AR arrestin ag,GPR32 ag,GALC G270D act,FH mod,GALK inhibitor,TSG101-PTAP inh
CCc1ccc(N(C)S(=O)(=O)c2ccc3[nH]cc(C(=O)NCC4CCCO4)c(=O)c3c2)cc1 (centres undefined),i,110.3*,i,u,0.8%,i
Cc1cccn2c(=O)c3cc(C(=O)NCC(C)C)sc3nc12,i,3.2,3.98µM*,-13.3%,-1.2%,i
CC1=C(C(=O)OC2CCCC2)C(c2c(Cl)cccc2Cl)CC(=O)N1 (centres undefined),i,82.3*,i,-17.7%,-8.8%,i
Cc1cccc(N2CCN(C(=O)C3CCN(S(=O)(=O)c4c(C)noc4C)CC3)CC2C)c1 (centres undefined),i,108.5*,i,-4.4%,3.1%,i
CCOc1ccc(NS(=O)(=O)c2ccc3[nH]c4c(c3c2)CCCCC4)cc1,i,65.6*,i,u,0.9%,i
COc1ccc(OC)c(CNS(=O)(=O)c2ccc3[nH]c4c(c3c2)CCCCC4)c1,i,96.0*,i,u,-3.9%,i
CC(C)Nc1nc(Nc2ccccc2)nc(-c2ccccc2)n1,x,x,x,-0.4%,x,x
Cc1cc(C)c2c(=O)cc(CSc3nnc(COc4ccccc4C)n3C)[nH]c2c1,i,24.5,i,-16.2%,0.2%,i
Cc1nc2sc(C(N)=O)c(N)c2c(-c2ccc(Br)cc2)c1C(=O)Nc1ccc(Cl)cc1,i,88.0*,i,-14.0%,2.5%,i
COc1cc(N2CCC(O)CC2)ccc1Nc1nc(Nc2ccccc2S(=O)(=O)C(C)C)c2[nH]cnc2n1,x,x,x,-19.3%,x,x
CN(C)C(=O)c1cc2cnc(Nc3ccc(N4CCNCC4)cn3)nc2n1C1CCCC1,x,x,x,14.1%,x,x
CCOCCCn1c(=N)c(C(=O)NCc2ccco2)cc2c(=O)n3ccccc3nc21,i,-23.6,22.4µM*,2.8%,0.0%,i
COC(=O)C(CC1(O)c2ccccc2N2C(=O)C(C)(C)N(O)C21)n1cnc2ccccc2c1=O (centres undefined),x,x,x,-0.6%[53.3 µM],x,x
CC1(C)C(=O)C(C)(C)c2cc(C(=O)Nc3ccc(C(=O)O)cc3)ccc21,x,x,x,-0.5%,x,x
O=C(Cc1ccc(Cl)cc1)NCCc1csc2nc(-c3ccccc3F)nn12,i,120.9*,i,-1.5%,0.0%,i
CC(=O)Nc1cccc(NC(=O)CN2C(=O)CCSc3ccccc32)c1,i,-0.5,i,-0.8%,-2.1%,i
O=C(NCCc1csc2nc(-c3ccc(F)cc3)nn12)c1ccco1,i,3.7,i,-5.3%,0.1%,i
C=CC(=O)Nc1cccc(Nc2nc(Nc3ccccc3)ncc2C)c1,x,x,x,2.3%,x,x
CC(C)c1cc(C(=O)N2CC[C@@H](NC(=O)C3CC3)C2)n[nH]1,x,x,x,2.5%,x,x
CCOc1ccc(NC(=O)CSc2cn(CCNC(=O)c3ccccc3F)c3ccccc23)cc1,i,13.6,i,-2.0%,8.7%,i
COC1CC(O[C@H]2CC[C@@]3(C)C(=CC[C@]4(O)C3[C@H](O)[C@@H](O)[C@]3(C)[C@@H]([C@H](C)O)CC[C@@]34O)C2)OC(C)C1OC1CC(OC)C(OC2CC(OC)C(OC3OC(C)C(OC4OC(CO)C(O)C(O)C4O)C(OC)C3O)C(C)O2)C(C)O1 (some centres undefined),x,x,x,7.1%[20.6 µM],x,x
CCN(CCCNC(=O)CSc1cc(=O)n(CC)c2ccccc12)c1cccc(C)c1,i,74.8*,i,u,-2.6%,i
Cc1nc(-c2ccc(F)cc2)sc1CCNC(=O)c1ccccc1,i,62.2*,i,-3.9%,0.5%,i
Cc1cccc(N2CCN(C(=O)Nc3ccc(F)cc3)CC2C)c1 (centres undefined),i,63.3*,i,-9.1%,-1.4%,i
O=C(CCNS(=O)(=O)c1ccc2c(c1)CCN2C(=O)C1CC1)N1CCN(c2ccccc2F)CC1,i,70.6*,i,-8.9%,-3.2%,i
CCOC(=O)C1=C(C)NC(C)=C(C(=O)OC)C1c1cccc([N+](=O)[O-])c1 (centres undefined),x,-27.8,i,-27.8%[53.3 µM],x,x
